Measurements reported in ChEMBL document CHEMBL3988442, “University of Dundee, Small-Polar-MMV Screening Library” (2021).
About 950 (1.4%) of roughly 69,000 compounds showed an effect of 50% or more. The sample as a whole holds a higher share of strong results than the screen did.

Test system: Mycobacterium tuberculosis
Test: Cornell M. t heat shock assay; further: in the data most compounds retested in dose-response had high values
Assay type: functional, organism-based
Parameters: dose or concentration left out as unconfirmed

| Compound | Percent Effect [%] |
| --- | --- |
| CCCc1nc(N2CCCC(CCOC)C2)c2cnn(C)c2n1 (centres undefined) | -22.83 |
| Cl.O=C(NC1CCCC1)c1ccc(C2CCCNC2)nc1 (centres undefined) | -7.361 |
| Cc1ccc(S(=O)(=O)c2ncccc2CN2CCOCC2)cc1 | -21.96 |
| CSc1ncccc1C(=O)N1CCC2(CC1)OCCCC2O (centres undefined) | 9.306 |
| CCC[C@]12CN3C[C@](CCC)(CN(C1)C3c1[nH]c(=O)[nH]c(=O)c1C)C2=O (some centres undefined) | -14.28 |
| O=C(O)C(F)(F)F.O=C([C@H]1C[C@H]2OCC[C@H]2N(CC2CCOCC2)C1)N1CCCCO1 | -2.02 |
| CC(C)Nc1cccc(CC2CCN(C)C2)n1.O=CO (centres undefined) | 4.45 |
| O=C1NCCCCC1NC(=O)N1CCCc2cc(F)ccc21 (centres undefined) | -1.562 |
| O=C(O)C(F)(F)F.O=C(c1ccc(F)cc1)N1C[C@@H]2COC[C@]2(COc2cccnc2)C1 | 37.91 |
| CCCc1nc(CNCC2CCCN2c2cccnn2)cs1 (centres undefined) | 2.805 |
| COc1cc(Cl)cc(CN2CCCC(N3CCOCC3)C2)c1OC (centres undefined) | 2.91 |
| CN1CCS(=O)(=O)[C@@H]2CCN(C(=O)CC(C)(C)C)CC[C@@H]21.O=C(O)C(F)(F)F | -1.789 |
| CC(O)CNc1nc(-c2cccnc2)nc2c1CCC2 (centres undefined) | 6.387 |
| Cc1cc(C)n(C2CN(Cc3nc4cc(Cl)ccc4n3C)C2)n1 | 97.92 |
| COc1ccc(C)c(NC(=O)NCc2cccc(N(C)C)n2)c1 | 29.74 |
| CCN(CCNS(=O)(=O)C1CCOCC1)C(=O)OC(C)(C)C | -7.011 |
| CNC(=O)CN1CC[C@H]2CN(C(=O)c3ccccc3F)C[C@H]2C1.O=C(O)C(F)(F)F | -22.98 |
| Cc1cccc(C2(O)CCN(Cc3ccccc3N3CCCC3)CC2)c1 | 106 |
| Cn1cc2c(n1)C(CNCc1ccco1)OCC2.O=C(O)C(F)(F)F.O=C(O)C(F)(F)F (centres undefined) | -43.95 |
| Cc1ccc(N2C[C@@H]3OCCN(CC4CC4)[C@@H]3C2)nn1.O=C(O)C(F)(F)F | 21.44 |
| Cc1ccc(-c2nc(CN3CCc4cnc(C)nc4C3)no2)cc1 | 7.068 |
| Cc1nc(CN2CCC23CCN(C(=O)c2ccco2)CC3)cs1 | -3.59 |

| Compound | Percent Effect [%] |
| --- | --- |
| CN1CC(=O)N(c2ccsc2)CC12CCN(C(=O)N1CCCC1)C2.O=C(O)C(F)(F)F (centres undefined) | -15.35 |
| CCc1nc(C)c(CN2CCOC(Cc3cccc4ccccc34)C2)[nH]1 (centres undefined) | 8.588 |
| Cc1cnn(CC2CCCN2Cc2nnc(C3CC3)n2C)c1 (centres undefined) | 10.04 |
| Cc1noc(C)c1CN1C[C@@H]2COC[C@@H](CC(=O)N3CCCCO3)[C@@H]2C1.O=C(O)C(F)(F)F | -4.663 |
| c1csc(C2(NCc3csc(C4CC4)n3)CCCC2)n1 | 66.7 |
| Cc1cc(C(=O)N2CCN(c3nc4c(C(C)C)cccc4s3)CC2)no1 | 88.51 |
| CN(C)C(=O)CO[C@H]1CN(Cc2ccsc2)[C@@H]2COC[C@H]12.O=C(O)C(F)(F)F | 37.89 |
| COc1ccc2c(c1)CN(Cc1nc3c(cnn3C)c(=O)[nH]1)CC2 | -0.696 |
| Cc1nc(CN2CCC23CCN(Cc2ccoc2)CC3)cs1 | 94.23 |
| CCN(CC)Cc1cn2c(n1)CN(C(=O)Cc1ccsc1)CC2.O=C(O)C(F)(F)F | -4.189 |
| Cc1ccc(N2CCN(c3ccccc3C)CC2C)nn1 (centres undefined) | 2.644 |
| CN(C)[C@@H]1CN(Cc2ccc(O)cc2)C[C@H]1c1cn(C)c2ccccc12.Cl | 10.72 |
| Cn1cc(-c2csc(N3CCSCC3)n2)cn1 | 7.511 |
| Cc1nc(C2CCCN2Cc2nccn2CC(F)(F)F)no1 (centres undefined) | -9.202 |
| Cc1cnn(CC2CCCN2Cc2nc3ccccc3nc2C)c1 (centres undefined) | 7.151 |
| CC(C)c1nc(CSc2nnc(C3CC3)n2CC(N)=O)no1 | -3.28 |
| COCCC(=O)N1C[C@H]2CN(Cc3cccc(C)n3)C(=O)[C@H]2C1.O=C(O)C(F)(F)F | -12.42 |
| COCCN1CCOCC2(CCCN(Cc3cccc(F)c3)C2)C1.O=C(O)C(F)(F)F.O=C(O)C(F)(F)F (centres undefined) | -14.36 |
| CCC1CN(C(=O)c2ccc(=O)[nH]c2)CCC(=O)N1Cc1ccccc1 (centres undefined) | 106.1 |
| Cn1nccc1C(=O)N1CCC2(CC1)COC(COc1ccccn1)C2.O=C(O)C(F)(F)F (centres undefined) | -4.012 |
| COC1CN(C(=O)CC(C)C)CCC(=O)N(C)c2ccccc21 (centres undefined) | 33.11 |
| Cl.Clc1cccc(N[C@H]2CCCN[C@H]2Cc2ccccc2)c1 | 104.4 |
